Measured values published in PubChem BioAssay (Tox21).
Unmarked numbers belong to inactive results. Where a structure was tested more than once in an assay, its records may differ in their call. The source made the active and inactive calls. Calls come from the whole dose curve.

Assay: qHTS assay to identify small molecule agonists of the estrogen related receptor (ERR) signaling pathway from Tox21 library (AID 1224849); note: nearly all actives have a fitted effect of over 15% in size
Settings: ERR reporter cell line, ONE-Glo luciferase, 18 h; at 42.5 µM (top of the series)
From the text: National Center for Advancing Translational Sciences [NCATS]
NIH Chemical Genomics Center [NCGC]
U.S. Environmental Protection Agency [EPA]
National Institutes of Environmental Health Sciences [NIEHS]
National Toxicology Program [NTP]
Estrogen related receptors (ERRs), the first orphan nuclear receptors discovered, play an important role in the control of cellular energy metabolism. ERRs are required for high-energy production in response to the environmental challenges. ERR-alpha was also identified as an adverse marker for breast cancer progression; ERR-alpha-positive tumors have a poor prognosis. To screen and to identify environmental compounds that perturb the ERR signaling pathways could provide valuable information for potential therapeutic or preventive measures in the treatment of metabolic disease. For identifying ERR agonists, ERR cell line (provided by NTP) has been used to screen Tox21 10K library.
The ERR cells were dispensed at 2,000 cells/5 ul/well in 1536-well white plates using a Multidrop dispenser. After the assay plates were incubated at a 37 C/5% CO2 incubator for 6 hours, 23 nL of compounds dissolved in DMSO, positive and negative controls or DMSO only was transferred to the assay plate by a pin tool. The plates were incubated at 37 C for 18 hours. 4 ul/well of One-Glo reagent was added into the assay plates using a Flying Reagent Dispenser. After 30-minute incubation at room temperature, the luminescence intensity in the plates was measured using a ViewLux plate reader.
% is set by controls: 0 for no effect and ±100 for the full control effect.

Compound | activity change, positive = activation
C[C@H]1O[C@@H](O[C@H]2[C@@H](O)C[C@H](O[C@H]3[C@@H](O)C[C@H](O[C@H]4CC[C@@]5(C)[C@H](CC[C@@H]6[C@@H]5C[C@@H](O)[C@]5(C)[C@@H](C7=CC(=O)OC7)CC[C@]65O)C4)O[C@@H]3C)O[C@@H]2C)C[C@H](O)[C@@H]1O | -72.5% (active)
CC1=C(/C=C/C(C)=C/C=C/C(C)=C/C(=O)Nc2ccc(O)cc2)C(C)(C)CCC1 | -57.7%
CCOC(=O)N1CCC(=C2c3ccc(Cl)cc3CCc3cccnc32)CC1 | -46%

Same assay, conditions: ERR reporter cell line, ONE-Glo luciferase, 18 h; at 92.4 µM (top of the series)

Compound | activity change, positive = activation
C[C@H]1O[C@@H](O[C@H]2[C@@H](O)C[C@H](O[C@H]3[C@@H](O)C[C@H](O[C@H]4CC[C@@]5(C)[C@H](CC[C@@H]6[C@@H]5C[C@@H](O)[C@]5(C)[C@@H](C7=CC(=O)OC7)CC[C@]65O)C4)O[C@@H]3C)O[C@@H]2C)C[C@H](O)[C@@H]1O | -71.3%
CC1=C(/C=C/C(C)=C/C=C/C(C)=C/C(=O)Nc2ccc(O)cc2)C(C)(C)CCC1 | -54.4%
CCOC(=O)N1CCC(=C2c3ccc(Cl)cc3CCc3cccnc32)CC1 | -60.8%

Same assay, conditions: ERR reporter cell line, ONE-Glo luciferase, 18 h; at 92.4 µM (top of the series) unless noted

Compound | activity change, positive = activation
c1cc[nH]c1 | -5.69%
CCCCCCCCCCCCCCCCCO | -4.89% [at 19 µM]
O=C1c2c(O)ccc(O)c2C(=O)c2c(NCCNCCO)ccc(NCCNCCO)c21 | -59.3% [at 42.5 µM]
CCNc1nc(NC(C)CC)nc(OC)n1 (stereo not given) | 10.4%
Oc1c(Br)cc(Br)c2cccnc12 | -61.3% [at 42.5 µM]
CCC(C)C(=O)OC (stereo not given) | -4.99%
CCCCCCOc1cc(C)c(O)c(C)c1C | -42.5%
CCN(CC)CCNc1ccc(CO)c2sc3ccccc3c(=O)c12 | -56.6% [at 42.5 µM]
Cc1cc(Nc2ccc(O)cc2)ccc1N | -47.7%
NC(=O)c1nc(-c2cccc(-c3cc(F)ccc3OCC(F)(F)C(F)(F)F)c2)n[nH]1 | -59.7%
Oc1ccc(-c2ccc(O)cc2)cc1 | -24.2%
CCCCCCCCCCCCN(CCO)CCO | -79.7%
Cc1nc(Nc2ncc(C(=O)Nc3c(C)cccc3Cl)s2)cc(N2CCN(CCO)CC2)n1 | -44.6% [at 42.5 µM]
CCCCCCCC/C=C\CCCCCCCC(=O)NCc1ccc(O)c(OC)c1 | -18.5% [at 42.5 µM]
CC(C)OC(=O)c1cc(C(=O)OC(C)C)cc([N+](=O)[O-])c1 | -0.42%
CCCC(CC)CCCCCCCN (stereo not given) | -20.1%
CC(C)(C)CC(C)(C)c1ccccc1O | 1.59%

Compound | activity change, positive = activation
CC1(C)COCN1 | 5.19%
CC(=O)OC(OC(C)=O)c1ccc([N+](=O)[O-])o1 | -81.4%
CC(C(O)c1ccccc1)N(C)CCOC(c1ccccc1)c1ccccc1 (stereo not given) | -45.6% [at 42.5 µM]
CCCCCCCCCCc1ccccc1 | 0.758%
c1cc2c3c(c1)ccc1cccc(c13)C2 | -42.3%
C=C/C=C/C=C/CCCCC | 1.56% [at 19 µM]
CC1CCCCN1CCCOC(=O)c1ccc(OC2CCCCC2)cc1 (stereo not given) | -35.8% [at 42.5 µM]
C[Si](C)(C)Cl | 0.496%
NC1(c2ccc(-c3nc4ccn5c(=O)[nH]nc5c4cc3-c3ccccc3)cc2)CCC1 | -52.3% [at 42.5 µM]
CCCCCCOc1ccc(O)cc1 | 0.107%
CC(C)c1ccc(O)c(C(C)C)c1 | -4.92%
C=C[C@](C)(O)CC[C@@H]1[C@@]2(C)CCCC(C)(C)[C@@H]2CC[C@@]1(C)O | -46.9%
O=C(c1ccccc1)c1cc(Cl)ccc1O | -10.3%
CCC(C)c1cc([N+](=O)[O-])cc([N+](=O)[O-])c1OC(=O)OC(C)C (stereo not given) | -53.4%
CCCCCCCCCCOCC(O)CN (stereo not given) | -64% [at 42.5 µM]
CCCCCCCCCC(=O)N(C)C | 3.98%
O=C(NO)c1ccccc1 | -48.5%
